Test results published in PubChem BioAssay (NCATS).
Inconclusive results are not listed. Where a call stands in place of a potency, no number is given. The source made the active and inactive calls. The call rests on the fitted dose curve; in most records, active means well fitted curve in the direction sought with a large enough effect; inconclusive means small, poorly fitted or top-dose-only effect, or another doubt; inactive means no such curve, though single readings can be large; an effect the other way counts as inactive or inconclusive.

Tests used:
[1] = tested on: Zika virus NS2B-NS3 protease; assay: Primary screen GU AMC qHTS for Zika virus inhibitors (AID 1347154); further: nearly all actives have a fitted effect of over 70% in size
Summary of the method: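 Unlinked Zika NS2B hydrophilic domain–NS3 protease complex at 25 nM in 10 mM Tris-HCl pH 8.0, 0.01% Tween 20, with an AMC peptide substrate. Fluorescence change (340/450 nm) over 15 min at room temperature, normalized to controls, fitted to 4-parameter Hill.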

[2] = tested on: Zika virus NS2B-NS3 protease (unlinked complex); assay: Primary screen GU Rhodamine qHTS for Zika virus inhibitors: Unlinked NS2B-NS3 protease assay (AID 1347159); further: nearly all actives have a fitted effect of over 60% in size
Summary of the method: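 In dose–response format, inhibition of unlinked protease (25 nM) was measured with 1.5 microM bis-peptide Rhodamine110 substrate. Aprotinin served as the intraplate control.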

[3] = tested on: Zika virus NS2B-NS3 protease (linked construct); assay: Primary screen NINDS Rhodamine qHTS for Zika virus inhibitors (AID 1347160); further: nearly all actives have a fitted effect of over 55% in size
Summary of the method: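 Each compound, titrated, sat 15 min with 25 nM linked protease before 1.5 microM Rhodamine110 substrate went in. Fluorescence gain over the next 15 min, in pH 8.0 Tris with Tween 20, gave Hill-fitted curves.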

SMILES | Potency [1] | Potency [2] | Potency [3]
Cc1cnc(C(=O)O)c[n+]1[O-] | inactive |  | 
CCOC(CN1C(=O)[C@](CC(=O)Nc2ccc(C)cc2)(NC(=O)Nc2ccc(C)cc2)c2ccccc21)OCC | inactive |  | 
COc1ccc2c(Oc3ccc(NC(=O)c4c(C)n(CC(C)(C)O)n(-c5ccccc5)c4=O)nc3)ccnc2c1 | inactive | inactive | inactive
O=C(O)C=Cc1ccc(O)c(O)c1 | inactive |  | 
CC=CC(=O)N(CC)c1ccccc1C | inactive |  | 
COC(=O)C1=CO[C@@H](O)[C@@H]2C(CO)=CC[C@@H]12 | inactive |  | 
O=c1c(-c2ccc(O)cc2)coc2cc(O[C@@H]3O[C@H](CO)[C@H](O)[C@H](O)[C@H]3O)ccc12 | inactive |  | 
CC(C)(C)NC(=O)Nc1cccc(Nc2ncc(F)c(NC(C)(C)CO)n2)c1 | inactive | inactive | inactive
CO[C@H]1C[C@@H]2CC[C@@H](C)[C@@](O)(O2)C(=O)C(=O)N2CCCC[C@@H]2C(=O)O[C@H]([C@H](C)C[C@@H]2CC[C@H](OC(=O)C(C)(CO)CO)[C@H](OC)C2)CC(=O)[C@H](C)C=C(C)[C@@H](O)[C@@H](OC)C(=O)[C@H](C)C[C@H](C)C=CC=CC=C1C | inactive |  | 
O=C(O)c1ccccc1C(=O)Nc1ccc(-c2ccccc2)cc1 | inactive | inactive | inactive
O=C(NC1CCOCC1)c1ccc(-c2cc(-c3cn[nH]c3-c3ccccn3)ccn2)cc1 | inactive | inactive | inactive
COCCCCC(=NOCCN)c1ccc(C(F)(F)F)cc1 | inactive |  | 
O=C(N[C@@H](c1ccccc1)[C@@H]1CCCCN1)c1cccc(C(F)(F)F)c1Cl | inactive |  | 
